About 83,000 compounds went through this panel and 20% of them were active in at least one assay; those are over-represented in the sample as a whole.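 Single-concentration screen, 48 h exposure, 96-well plates. Endpoint: percent growth. Below 10 = active.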 Unmarked numbers belong to inactive results. Calls of active or inactive are those of the source.
test system: HT29 colon; assay: NCI-60 one-dose screen, 48 h (100 = growth as untreated, 0 = no growth, -100 = all killed); conditions: 10 µM unless noted
Method: Growth inhibition of the HT29 human tumor cell line is measured as a screen for anti-cancer activity. Cells are grown in 96 well plates and exposed to the test compound for 48 hours. Compounds are tested at a single concentration, which is 10^-5 M for most compounds. The reported endpoint is percent growth (GI% or GIPRCNT), where numbers from 0 - 100% represent growth inhibition, and numbers from -100% - 0 represent cell death. For example, a value of 40 represents 60% growth inhibition. A value of 0 means no net growth occurred over the course of the experiment. A value of -40 indicates 40% of cells at the beginning of the experiment died by the end of the experiment. A value of -100 means all cells are dead at the end of the experiment.
NCI-60 Human Tumor Cell Lines Screen was performed using the standard one-dose NCI protocol, which is described in more detail at https://dtp.cancer.gov/discovery_development/nci-60/default.htm.
Compounds with GIPRCNT values below 10 were considered active. Activity score was based on GIPRCNT using the following formula: […]
Score is 0 for GIPRCNT values of 100 or above, 50 for GIPRCNT values of 0, and 100 for GIPRCNT values of -100.

Structure (SMILES) | growth
COc1cc(C2CC(c3ccc(Nc4nc(NCCO)nc(Nc5ccc(Cl)cc5)n4)cc3)=Nc3c(N)nc(N)nc3N2)cc(OC)c1OC (stereo not given) | 60.9%
CCN1C(=O)N(CC)C2SC(N/N=C/c3cccs3)=NC21 (stereo not given) | 1.59% (active)
N#Cc1c(-c2ccccc2)cc(-c2c[nH]c3ccccc23)nc1-c1c[nH]c2ccccc12 | 103%
Cc1cc(O)c2c(c1)C(=O)C(c1c(C)cc3c(c1O)C(=O)C=CC3=O)=CC2=O | 65.3%
CCN1CCN(c2cc(C(=O)Nc3nc4ccc(Oc5ccnc(C(=O)NC)c5)cc4s3)cc(C(F)(F)F)c2)CC1 | 18.5%
COc1ccc(S(=O)(=O)NCCCNc2nccc(-n3cnc4ccccc43)n2)cc1 | 99.7%
COc1cc(/C=N/Nc2ccnc3cc(Cl)ccc23)cc(OC)c1O | 8.25% (active)
C#C[C@]1(O)CC[C@H]2[C@@H]3CC=C4c5sc(-c6ccccn6)nc5CC[C@]4(C)[C@H]3CC[C@@]21C | 68.2%
Cc1ccc(/C=C/CC(=O)Nc2ccc(C(=O)Nc3ccc(F)cc3N)nc2)cn1 | 15.9%
C/C(=N\NC(=O)CSc1nc2sc3c(c2c(=O)n1-c1ccccc1)CCC(C)C3)c1ccc(Cl)cc1 (stereo not given) | 62.8%
O=c1[nH]c2cc(Cl)ccc2n1C1CCN(c2ccc3nnc(Cl)n3n2)CC1 | 93.2%
O=C(C[n+]1ccnc2ccccc21)c1ccc(O)c(O)c1 | 18.3%
Cc1cn(-c2cc(NC(=O)c3cncc(C#Cc4cnc5ccc(OCCCS(C)(=O)=O)nn45)c3)cc(C(F)(F)F)c2)cn1 | 16.1%
O=S(=O)(Nc1ccc(-n2cnc3cc(-c4ccc(O)cc4)ccc32)cc1)C1CC1 | 98.9%
Nc1nc(-c2cccc([N+](=O)[O-])c2)c(N=Nc2ccccc2[N+](=O)[O-])s1 | 80.2%
COc1ccc(/C=N\NC(=O)c2ccc3nc(-c4ccc(Br)cc4)[nH]c3c2)cc1 | 17.5%
C/C(=C(/C)C1CC1CCN(C(=O)c1ccc([N+](=O)[O-])cc1)S(=O)(=O)c1ccc(C)cc1)C1CCCCC1 (stereo not given) | 99.2%
N#C/C(=C\c1ccc(N2CCCCC2)cc1)C(=O)Nc1sc2c(c1C#N)CCC2 | 98.8%
COc1ccc(CCN2C(=O)/C(=C/c3nc(CO)cs3)SC2=S)cc1 | 103%
COc1cc2oc(-c3cccc(NC(=O)c4cc(NC(=O)[C@H](C)NC(=O)OC(C)(C)C)ccc4C)c3)cc(=O)c2c(OC)c1OC | 75.5%

Structure (SMILES) | growth
CNC(=O)c1cc(Oc2ccc3nc(NC(=O)c4ccc(CN5CCCN(C)CC5)c(C(F)(F)F)c4)sc3c2)ccn1 | -75.5% (active)
COc1cc(CNC(=O)Cc2ccccc2[N+](=O)[O-])ccc1OCC(=O)NO | 110%
CCOC(=O)/C(F)=C/C1CC1CCc1cccc(C(F)(F)F)c1 (stereo not given) | 107%
C=CCn1c(SCC(=O)Nc2cccc(C(=O)/C=C/c3ccc(Br)cc3)c2)nc2ccccc2c1=O | 83.9%
C=CCn1c(SCC(=O)Nc2cccc(C(=O)/C=C/c3ccc(Cl)cc3)c2)nc2ccccc2c1=O | 84.8%
C=CCn1c(SCC(=O)Nc2cccc(C(=O)/C=C/c3ccc(OC)c(OC)c3)c2)nc2ccccc2c1=O | 95%
COc1ccc(-c2cc(-c3cccc4ccccc34)n3c(n2)nc2ccccc23)cc1 | 33.8%
NS(=O)(=O)c1ccc(Nc2nc(N/N=C/c3ccc(F)cc3)nc(Nc3ccccc3)n2)cc1 | 4.73% (active)
C#CCOc1ccc(C(Nc2cc(Cl)ccc2Cl)c2nnnn2C2CCCCC2)cc1 (stereo not given) | 92.7%
CC1(C)CC[C@]2(C(=O)O)CC[C@]3(C)C(=CCC4[C@@]5(C)C[C@@H](O)[C@@H]6OC(c7ccccc7O)OC[C@@]6(C)C5CC[C@]43C)C2C1 (stereo not given in full) | 44.1%
CCOc1c(C#N)c(Nc2ccc(S(N)(=O)=O)cc2)c(C#N)c2nnc(C)n12 | 107%
c1cncc(-c2cn3nc(-c4c[nH]c5ccccc45)sc3n2)c1 | 21.6%
Oc1ccc(-c2nnc(SCc3ccc(O)c4ncccc34)o2)cc1 | 24%
COc1cc(C(=O)c2cc(C(C)=O)c3c4ccccc4ccn23)cc(OC)c1OC | 39.6%
CC1(COc2ccc3ncc(C#Cc4cncc(C(=O)Nc5cc(C(C)(C)C)on5)c4)n3n2)COC1 | 101%
CC(C)(C)OC(=O)N1CCN(S(=O)(=O)/N=C2\NC(=O)NC2=C(Cl)Cl)CC1 | 106%
Cc1cc(Cl)cc(NS(=O)(=O)c2ccc(-c3cnc(C4CC4)o3)cc2)c1 | 10.7%
C#C[C@]1(O)CC[C@H]2[C@@H]3CC=C4c5sc(-c6ccc(OC)cc6)nc5CC[C@]4(C)[C@H]3CC[C@@]21C | 46.6%
CCCC(=O)NC(c1cccnc1)c1cc(Cl)c2cccnc2c1O (stereo not given) | 35.5%
COc1cc(C(=O)C[n+]2ccc3ccccc3c2)cc(OC)c1OC | 95.2%
